ssDAF-12 act: activators of S. stercoralis DAF-12 nuclear receptor | 1% of 370,000 active | activation, % at 6.8 µM | HEK293 ssDAF-12/GRIP1 lit1-tk-luc reporter, luminescence; % of 3 µM dafachronic acid response;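 active = activation above the mean over all tested compounds plus 3 SD, cut at about 0.9% in these data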;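 note: 0% = DMSO-only wells and 100% = 3 µM delta7-dafachronic acid wells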
hcDAF-12 act: activators of H. contortus DAF-12 nuclear receptor; HEK293 hcDAF-12 lit1-tk-luc reporter, luminescence; 0% DMSO, 100% Δ7-dafachronic acid; activation, % at 6.8 µM; 1.4% of 370,000 active;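 active = activation above the mean of all tested compounds plus 3 SD, cut at about 5.5% in these data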;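 note: 100% = response to 3 µM Δ7-dafachronic acid high control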
DAX1 inh-1: inhibits human nuclear receptor DAX1; HEK293 Gal4-DAX1 luciferase reporter, luminescence; inhibition, % at 6.75 µM; 0.99% of 340,000 active;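 active = inhibition above the mean over all tested compounds plus 3 SD, cut at about 4.2% in these data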;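 note: 0% = DAX1-transfected cells with DMSO and 100% = empty-vector control cells with DMSO; inhibition shows as a rise in luminescence from relieved DAX1 repression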
Target sequence (P51843 207-470 limits assumed): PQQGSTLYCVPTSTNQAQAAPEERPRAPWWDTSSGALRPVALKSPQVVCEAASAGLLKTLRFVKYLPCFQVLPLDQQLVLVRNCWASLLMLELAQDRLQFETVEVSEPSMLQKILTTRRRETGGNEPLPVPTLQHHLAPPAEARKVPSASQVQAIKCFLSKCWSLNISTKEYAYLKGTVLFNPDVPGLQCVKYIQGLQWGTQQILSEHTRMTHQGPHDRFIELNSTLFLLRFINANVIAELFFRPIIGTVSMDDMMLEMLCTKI
DAX1 inh-2: blocks DAX1 repression of SF-1 activated StAR promoter; HEK293T StAR-luciferase reporter, SF-1/DAX-1 repression relief; inhibition, % at 6.8 µM; 1.1% of 370,000 active;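 active = inhibition above the mean over all tested compounds plus 3 SD, cut at about 3.6% in these data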;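 note: 0% = DAX-1 cells with DMSO and 100% = cells lacking DAX-1 with DMSO; higher inhibition means more luminescence from relief of DAX-1 repression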
FXN GAA850 act: activators of GAA850 frataxin (FXN) promoter | 0.56% of 360,000 active | HEK293 lucGAA850 FXN promoter luciferase reporter, 24 h; percent of 10 µM SAHA response | activation, % at 6 µM;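 active = activation above the average of all compounds screened plus 3 SD, cutoff fixed separately per campaign, cut at about 7.5% in these data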;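 note: 0% = DMSO wells and 100% = 10 µM SAHA wells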
hgDAF12 agonist: activates the H. glycines DAF-12 receptor ligand-binding domain; HEK293 GAL4-hgDAF12 UAS-luciferase reporter, agonist luminescence; normalized to butyrate control; activation, % at 6.8 µM; 1.8% of 370,000 active; AID 687014;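 active = activation above a cutoff set at the mean of all screened compounds plus 3 SD, cut at about 10% in these data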;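 note: 0% = DMSO wells and 100% = sodium butyrate wells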
Starred values were filed as active, the others as inactive; . = no result shown. The list is not random: actives were taken first. Their share in the collection is about 4.5%.

SMILES	ssDAF-12 act	hcDAF-12 act	DAX1 inh-1	DAX1 inh-2	FXN GAA850 act	hgDAF12 agonist
CCN1CCN(C(=O)CN2C(=O)c3ccccc3S2(=O)=O)CC1	-0.6	1.1	3.1	3.8*	-0.4	3.3
Cc1cc(C)nc(NC(=O)/C=C/c2ccccc2Cl)n1	-0.7	-0.8	1.9	0.7	0.4	1.6
O=C(O)c1ccc(COc2ccc3ccccc3c2/C=C2/NC(=O)N(c3ccccc3)C2=O)cc1	1.0*	1.5	-0.6	0.7	-1.1	-1.6
Cc1ccc(-n2c(SCc3cccc4ccccc34)nnc2-c2ccccn2)cc1	-1.6	-1.3	.	-0.9	.	-3.1
COC(=O)C1CN(Cc2ccc(OC)cc2)CCS(=O)(=O)N1Cc1ccc(C(F)(F)F)cc1 (stereo unspecified)	-2.0	-2.9	.	-2.3	.	-4.4
Nc1ccccc1Sc1nc2ccccc2[nH]1	-0.2	8.9*	-0.1	2.8	1.8	0.8
COc1ccc(-c2noc(CN(C)C3CCOCC3)n2)cc1	-0.8	-0.2	0.8	0.1	1.5	-1.7
O=C(NCCC1=CCCCC1)C1CCN(S(=O)(=O)c2ccccc2[N+](=O)[O-])CC1	-1.9	-1.5	.	-0.8	.	-2.9
CC1CCCCC1N(C(=O)c1cc(C2CC2)on1)C1CCCCC1 (stereo unspecified)	-0.8	-0.9	.	0.4	.	12.0*
Cc1ccc(C(=O)NNC(=S)Nc2cccc3ccccc23)s1	1.2*	6.3*	1.4	0.8	2.0	5.4
O=C(NCC(O)CN1CCOCC1)c1ccc([N+](=O)[O-])cc1 (stereo unspecified)	-1.3	-2.1	6.2*	0.5	4.0	-3.2
CCC(C)C(NC(N)=O)C(=O)Nc1ccc(C(=O)OC)cc1 (stereo unspecified)	-1.5	-0.6	4.4*	1.3	0.7	4.2
CC1(C)Cc2nc3sc4c(=O)n(CC(N)=O)cnc4c3cc2CO1	-0.5	-0.3	0.3	0.4	1.2	2.8
Oc1ccc(-c2csc(Nc3ccccn3)n2)c(O)c1	0.7	3.8	4.6*	1.3	5.0	9.4
CC(=O)Nc1nc2cc3c(cc2s1)OCO3	-0.7	3.8	1.8	3.2	2.3	13.0*
OCCc1c[nH]c2ccccc12	-1.6	1.1	4.5*	-0.1	-1.6	-1.6
Cc1cc(C)cc(NC(=O)c2ccc(CSc3nnc(C)s3)cc2)c1	-1.2	0.2	-0.8	0.8	2.8	4.0
Nn1c(SCc2ccccc2)nc2ccccc21	-0.3	2.3	1.3	0.7	5.5	11.7*
COc1ccc(N(Cc2ccccc2)S(=O)(=O)c2cc(C(=O)O)ccc2Cl)cc1	-1.0	-1.6	0.4	-0.3	-0.9	-0.2
c1ccc2[nH]c(NN=C3CCCCCC3)nc2c1	-0.4	4.7	1.1	1.4	7.2	2.4
CCCCOC(=O)Nc1ccc(C(C)C)cc1	0.2	2.1	0.0	2.3	3.5	5.5
O=C(Nc1ccc(-c2nc3cc(Cl)ccc3o2)cc1)C1CCCO1 (stereo unspecified)	-0.6	0.8	4.2	2.2	2.9	12.0*
CC1=C(/C=C/C(C)=C/C=C/C(C)=C/C(=O)Nc2ccc(O)cc2)C(C)(C)CCC1	-0.9	0.5	0.7	0.9	-1.9	7.2
O=C(COC(=O)C1COc2ccccc2O1)NC(=O)Nc1ccc2c(c1)OCCO2 (stereo unspecified)	-0.1	5.8*	1.0	-0.5	-3.2	4.3
Cc1cc(C(=O)N(C2CCCCC2)C2CCCCC2)no1	-1.5	-1.2	0.2	-0.6	0.7	-1.6
SMILES	ssDAF-12 act	hcDAF-12 act	DAX1 inh-1	DAX1 inh-2	FXN GAA850 act	hgDAF12 agonist
S=C(NCCc1ccccc1)NC1CCC(NC(=S)NCCc2ccccc2)CC1 (stereo unspecified)	-1.4	-0.8	-0.8	-1.0	1.3	-1.3
C(=N\N=C\c1ccccn1)/c1ccccn1	-0.9	0.7	0.4	-0.2	-1.0	0.3
COc1ccc(S[C@]2(C(=O)N(C)C)CC(=O)N(c3ccc(C#N)cc3)[C@@H]2c2ccc(OC)cc2)cc1	-1.2	0.6	.	-0.6	.	0.4
CC1(C)CC(=O)C=C(C#CC2CC2)C1	-0.9	-0.8	.	0.7	.	4.0
Cc1ccc(-c2c(NC(=O)Nc3ccc(F)cc3)nc3ncccn23)cc1	-0.5	1.1	.	-1.8	.	4.1
Cc1sc(CO)c(Sc2ccccc2)c1C(=O)O	-0.4	6.0*	.	0.0	.	-0.6
Nc1nc(CSc2nc3ccccc3[nH]2)cs1	0.2	4.2	4.6*	0.1	3.8	4.2
COc1ccc(NC(=O)CCCn2c(=O)oc3ccccc32)cc1Cl	0.8	6.4*	3.0	0.7	7.1	7.1
Fc1ccc(Cc2nnc(-c3cccs3)o2)cc1	-0.7	0.4	4.3*	0.4	1.4	7.3
O=c1oc2ccccc2n1CSc1nc2ccccc2s1	0.1	3.5	1.5	3.2	3.2	10.6*
O=C(NC(NC(=O)c1ccccc1)c1cccc([N+](=O)[O-])c1)c1ccccc1	-1.0	-1.1	1.3	-0.8	-0.7	-4.0
COCCNC(=O)CN1C(=O)CC(C)(C)S(=O)(=O)c2ccccc21	-1.2	1.4	-0.9	0.7	13.1*	2.3
O=C(COC(=O)c1n[nH]c(=O)c2ccccc12)Nc1ccccc1F	-1.4	-0.8	1.2	1.7	-1.0	-1.9
COc1ccc(NC(=S)NCc2ccc(F)cc2)c(OC)c1	-1.2	-0.6	0.5	-0.3	0.8	0.0
CC/C(=N/NC(=O)c1ccc(Br)o1)c1ccc(Cl)cc1	-1.4	2.1	0.7	0.7	4.2	11.6*
CCc1nc2c(OCc3ccc(Cl)cc3Cl)cccn2c1N(C)C(=O)CC(C)C	-1.2	-2.8	.	-1.9	0.5	-2.0
Cc1ncc2c(c1OC(=O)c1ccccc1)COC(C)(C)OC2	-1.4	-0.1	5.1*	-0.2	-1.1	1.4
CC(C)(C)OC(=O)NCc1ccc(NC(=O)c2nc[nH]c2C(=O)Nc2cc(Br)ccc2F)cc1	1.1*	-1.0	.	0.9	.	3.1
Cc1c[nH]c2cccc(-c3ccc4c(c3)OCO4)c12	-1.1	-1.5	.	0.3	.	7.7
CCCc1ccc(OC(=O)c2cccs2)cc1	-2.2	-2.3	-0.6	-0.2	-2.4	-1.6
O=C(Nc1ccc([N+](=O)[O-])cc1)N1CCCCCC1	-0.9	0.4	0.6	4.1*	2.5	1.3
